Results with a measured potency or affinity are listed apart. Records with an inconclusive call do not appear. The source made the active and inactive calls.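 The calls were made as follows, unless noted: active = a dose-response fit showing signal loss, with half-maximal concentration no higher than twice the top tested dose; inconclusive = flat fit between 30% and 70% signal loss, or poor fit; inactive = the rest.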
Tests used:
[1] = Cryptococcus neoformans growth inhibition, dose response, Alamar Blue, cherry-picks (AID 686998;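 active = falling signal with fitted half-maximal potency no higher than twice the top valid tested dose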)
[2] = inducers of Cryptococcus neoformans cell lysis, dose response, AK release luminescence, cherry-picks (AID 687000;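 active = fitted dose curve reaches 40% lysis signal rise at or below the highest valid concentration tested for that sample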;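 also: luminescent detection of adenylate kinase leaking from lysed yeast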)
[3] = HepG2 cell cytotoxicity, dose response, cytotoxicity control, cherry-picks, set 2 (AID 687002)
[4] = HeLa cell cytotoxicity, dose response, cytotoxicity control, ATP luminescence, cherry-pick samples (AID 687004;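 active = a fitted half-maximal concentration no higher than twice the top valid tested dose, with signal falling as cells die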)

Measured: outcome

CO[C@H](CN(C)Cc1cc(F)ccc1F)[C@@H](C)CN([C@@H](C)CO)S(=O)(=O)c1ccc(F)cc1
inactive: [1] | [2] | [3] | [4]

CNC(=O)C[C@@H]1CC[C@@H]2[C@H](COC[C@@H](O)CN2C(=O)Nc2ccc3c(c2)OCO3)O1
inactive: [1] | [2] | [3] | [4]

CCCN1C[C@@H](C)[C@H](OC)CN(C)C(=O)c2ccc(NC(=O)c3cccc(F)c3)cc2OC[C@@H]1C
inactive: [1] | [2] | [3] | [4]

O=C(C[C@H]1C=C[C@H](NC(=O)Nc2cc(F)ccc2F)[C@@H](CO)O1)NCCCN1CCOCC1
inactive: [1] | [2] | [3] | [4]

C[C@@H]1CN([C@@H](C)CO)C(=O)CCCn2cc(nn2)CO[C@@H]1CN(C)C(=O)CCCN(C)C
inactive: [1] | [2] | [3] | [4]

CO[C@H]1CN(C)C(=O)c2cc(NC(C)=O)ccc2OC[C@H](C)N(Cc2cccc(F)c2)C[C@@H]1C
inactive: [1] | [2] | [3] | [4]

C[C@H](CO)N1C[C@H](C)[C@H](CN(C)S(=O)(=O)c2ccc(F)cc2)Oc2ccc(NS(=O)(=O)c3ccc(Cl)cc3)cc2C1=O
inactive: [1] | [2] | [3] | [4]

C[C@@H]1CCCCO[C@@H](CN(C)S(=O)(=O)c2cccs2)[C@H](C)CN([C@@H](C)CO)C(=O)c2cc(NC(=O)CCC(F)(F)F)ccc2O1
inactive: [1] | [2] | [3] | [4]

C[C@@H]1CN([C@@H](C)CO)C(=O)c2cc(-c3cncnc3)cnc2O[C@H]1CN(C)C(=O)Cc1ccccc1
inactive: [1] | [2] | [3] | [4]

COc1cccc(-c2cn(CC[C@@H]3CC[C@H](NC(C)=O)[C@@H](CO)O3)nn2)c1
inactive: [1] | [2] | [3] | [4]

COc1cccc(S(=O)(=O)Nc2ccc3c(c2)[C@@H]2C[C@@H](CC(=O)NCc4cccc(F)c4)O[C@H](CO)[C@@H]2O3)c1
inactive: [1] | [2] | [3] | [4]

CC=Cc1ccc2n(c1=O)C[C@H]1[C@H](CO)[C@@H](C(=O)N3CCOCC3)N(CC3CC3)[C@@H]21 (mixture of isomers)
inactive: [1] | [2] | [3] | [4]

COc1ccc(NC(=O)N(C)C[C@H]2OCCCC[C@H](C)Oc3ccc(NC(=O)C4CCCCC4)cc3C(=O)N([C@@H](C)CO)C[C@@H]2C)cc1
inactive: [1] | [2] | [3] | [4]

C[C@H]1CN([C@@H](C)CO)C(=O)c2cccc(NS(C)(=O)=O)c2O[C@@H]1CN(C)Cc1ccc(-c2ccccc2)cc1
inactive: [1] | [2] | [3] | [4]

CCCN1C[C@H](C)[C@@H](OC)CN(C)C(=O)c2cc(NC(=O)c3cccc(F)c3)ccc2OC[C@H]1C
inactive: [1] | [2] | [3] | [4]

C[C@H]1CN([C@@H](C)CO)C(=O)c2cc(C#Cc3ccccn3)cnc2O[C@H]1CN(C)Cc1ccncc1
inactive: [1] | [2] | [3] | [4]

C=CCNC(=O)CN(c1ccc(F)cc1)S(=O)(=O)c1ccc(OC)cc1
inactive: [1] | [2] | [3] | [4]

C/C=C/c1cnc2c(c1)C(=O)N([C@H](C)CO)C[C@@H](C)[C@@H](CN(C)C(=O)C1CCCCC1)O2
inactive: [1] | [2] | [3] | [4]

CNC[C@@H]1OCCCC[C@H](C)Oc2ccc(NC(=O)Nc3ccc(F)cc3)cc2C(=O)N([C@@H](C)CO)C[C@H]1C
inactive: [1] | [2] | [3] | [4]

CC(=O)N1[C@@H]2c3ccc(-c4ccccc4)c(=O)n3C[C@H]1[C@H](CO)[C@H]2C(=O)Nc1ccccc1
inactive: [1] | [2] | [3] | [4]

CC(C)NC(=O)N[C@H]1CC[C@@H](CCNC(=O)C2CC2)O[C@@H]1CO
inactive: [1] | [2] | [3] | [4]

C[C@@H]1CN([C@@H](C)CO)C(=O)c2cccc(NS(=O)(=O)c3ccc(F)cc3)c2O[C@H]1CN(C)S(=O)(=O)c1ccc(Cl)cc1
inactive: [1] | [2] | [3] | [4]

Cc1noc(C)c1NC(=O)N(C)C[C@@H]1Oc2ccc(NS(=O)(=O)c3cn(C)cn3)cc2CC(=O)N([C@H](C)CO)C[C@H]1C
inactive: [1] | [2] | [3] | [4]

O=C(C[C@@H]1C[C@@H]2c3cc(NC(=O)Nc4ccc(F)cc4)ccc3O[C@@H]2[C@@H](CO)O1)NCC1CC1
inactive: [1] | [2] | [3] | [4]

COc1ccccc1-c1cnc2c(c1)C(=O)N([C@@H](C)CO)C[C@@H](C)[C@H](CN(C)C(=O)c1cccnc1)O2
inactive: [1] | [2] | [3] | [4]

C[C@H](CO)N1C[C@H](C)[C@@H](CN(C)S(=O)(=O)c2ccccc2)Oc2c(NC(=O)Nc3cccc4ccccc34)cccc2C1=O
inactive: [1] | [2] | [3] | [4]

Cc1ccccc1-n1ncc2c(SCC(=O)NC3CCCC3)ncnc21
inactive: [1] | [2] | [3] | [4]

C[C@H](CO)N1C[C@H](C)[C@H](CN(C)CC2CCCCC2)Oc2ccc(NC(=O)Nc3ccc4c(c3)OCO4)cc2C1=O
inactive: [1] | [2] | [3] | [4]

O=C(C[C@H]1C[C@@H]2c3cc(NC(=O)c4cccnc4)ccc3O[C@@H]2[C@@H](CO)O1)NCCc1ccccc1
inactive: [1] | [2] | [3] | [4]

COc1ccc(NC(=O)Nc2ccc3c(c2)C(=O)N([C@H](C)CO)C[C@H](C)[C@H](CN(C)C(=O)Cc2ccccc2)OCCCC[C@H](C)O3)cc1
inactive: [1] | [2] | [3] | [4]

O=C(C[C@@H]1CC[C@H](NC(=O)Cc2ccccn2)[C@H](CO)O1)NCCc1ccccc1
inactive: [1] | [2] | [3] | [4]

Cc1ccc(S(=O)(=O)Nc2ccc3c(c2)C(=O)N([C@@H](C)CO)C[C@@H](C)[C@@H](CN(C)S(=O)(=O)c2ccc(Cl)cc2)OCCCC[C@H](C)O3)cc1
inactive: [1] | [2] | [3] | [4]

O=C(C[C@H]1C[C@@H]2c3cc(NC(=O)CC4CC4)ccc3O[C@@H]2[C@@H](CO)O1)NCc1cccc(F)c1
inactive: [1] | [2] | [3] | [4]

C[C@H](NC(=O)C[C@@H]1CC[C@@H]2[C@H](COC[C@@H](O)CN2C(=O)Nc2cccc(F)c2)O1)c1ccccc1
inactive: [1] | [2] | [3] | [4]

O=C(c1cccnc1)N1CCC(Oc2ccc(C(=O)N3CCCC(O)C3)cc2)CC1 (stereo unspecified)
inactive: [1] | [2] | [3] | [4]

Cc1noc(C)c1NC(=O)N(C)C[C@H]1Oc2ccc(NS(=O)(=O)c3cn(C)cn3)cc2CC(=O)N([C@H](C)CO)C[C@H]1C
inactive: [1] | [2] | [3] | [4]

C[C@H](CO)N1C[C@H](C)[C@@H](CN(C)S(C)(=O)=O)Oc2cc(C#Cc3ccccc3)ccc2S1(=O)=O
inactive: [1] | [2] | [3] | [4]

C[C@H]1CN([C@@H](C)CO)C(=O)c2cc(Br)cnc2O[C@@H]1CN(C)Cc1ccccn1
inactive: [1] | [2] | [3] | [4]

Cc1ccc(S(=O)(=O)Nc2ccc3c(c2)C(=O)N([C@H](C)CO)C[C@H](C)[C@@H](CN(C)Cc2ccccc2)O3)cc1
inactive: [1] | [2] | [3] | [4]

C[C@H](CO)N1C[C@H](C)[C@@H](CN(C)C(=O)C2CCOCC2)Oc2ncc(C#CCc3ccccc3)cc2C1=O
inactive: [1] | [2] | [3] | [4]

C[C@@H]1CN([C@@H](C)CO)C(=O)c2cc(N(C)C)ccc2O[C@@H]1CN(C)C(=O)Nc1ccc(C(F)(F)F)cc1
inactive: [1] | [2] | [3] | [4]

CC(=O)c1cccc(NC(=S)NC2CCCCC2)c1
inactive: [1] | [2] | [3] | [4]

COc1ccc(NC(=O)N(C)C[C@H]2OCCCC[C@@H](C)Oc3ccc(NC(=O)c4ccccc4)cc3C(=O)N([C@@H](C)CO)C[C@H]2C)cc1
inactive: [1] | [2] | [3] | [4]

Cc1cccc(N2CCN(C(=O)C3CCC(=O)N3C(C)C)CC2C)c1 (stereo unspecified)
inactive: [1] | [2] | [3] | [4]

CNC(=O)C[C@H]1CC[C@H]2[C@H](COc3ccc(NC(=O)Nc4ccccc4)cc3C(=O)N2C)O1
inactive: [1] | [2] | [3] | [4]

CCOc1cc(/C=N/NC(=O)CCCC(=O)NC2CCCCC2)ccc1O
inactive: [1] | [2] | [3] | [4]

O=C(C[C@@H]1CC[C@H]2[C@@H](COC[C@@H](O)CN2Cc2ccc(Cl)cc2)O1)NCc1cccc(F)c1
inactive: [1] | [2] | [3] | [4]

CCCC#Cc1ccc2c(c1)O[C@@H](CN(C)C)[C@@H](C)CN([C@@H](C)CO)S2(=O)=O
inactive: [1] | [2] | [3] | [4]

CCCNC(=O)[C@@H]1[C@@H](CO)[C@@H]2Cn3c(cccc3=O)[C@H]1N2C(=O)Nc1cc(F)ccc1F
inactive: [1] | [2] | [3] | [4]

O=C(Nc1cccc(F)c1)N[C@H]1CC[C@@H](CCNS(=O)(=O)c2cccc(Cl)c2)O[C@@H]1CO
inactive: [1] | [2] | [3] | [4]

CO[C@H]1CN(C)C(=O)c2cc(NC(=O)c3ccccc3F)ccc2OC[C@H](C)N(CC2CCOCC2)C[C@H]1C
inactive: [1] | [2] | [3] | [4]

COc1ccccc1CNC(=O)C[C@@H]1CC[C@@H]2[C@H](COC[C@@H](O)CN2Cc2ccccc2)O1
inactive: [1] | [2] | [3] | [4]

COc1ccc(-n2ncc3c(SCC(=O)OC(C)C)ncnc32)cc1
inactive: [1] | [2] | [3] | [4]

Cc1noc(C)c1NC(=O)Nc1ccc2c(c1)C(=O)N([C@H](C)CO)C[C@@H](C)[C@H](CN(C)S(C)(=O)=O)OCCCC[C@@H](C)O2
inactive: [1] | [2] | [3] | [4]

— PubChem BioAssay
